# Test results as given in PubChem BioAssay AID602399 (Sanford-Burnham Center for Chemical Genomics, 2012).
# Screen size: about 360,000 compounds; about 2,800 (0.78%) were called active. Cut-off read from the data, not from the text of the source: active = inhibition above about 26%; inactive = the rest. What follows is part of a selection rich in actives, with near analogues and random picks from the rest.
# System: Nicotinate-nucleotide adenylyltransferase NadD (Staphylococcus aureus N315)
# Test: S. aureus NadD enzyme activity blockers – biochemical, colorimetric, uHTS, primary screen (AID 602399)
# Details: purified NadD enzyme, colorimetric absorbance read-out; at 20 µM; hits give high values
row,SMILES,inhibition
1,Cn1c(CCN2CCCCCC2)nc2cc(NC(=O)Nc3ccccc3)ccc21,31.5% (active)
2,COc1ccc(CCNC(=O)CN2C(=O)CCSc3ccccc32)c(OC)c1,-0.893% (inactive)
3,C=CCOc1cccc(C2C(C(=O)c3ccc(C)o3)=C(O)C(=O)N2CCN2CCOCC2)c1 (stereo not given),6.48% (inactive)
4,CC(C)Oc1ccc(CCc2nnc(SCC(=O)O)n2-c2ccccc2)cc1,-4.23% (inactive)
5,COC(=O)CSc1nc2c(c(C3CC=CCC3)c1C#N)CCC2 (stereo not given),-1.38% (inactive)
6,CCCCC[C@H](C)N1C[C@@H](COCc2ccccc2)Oc2cc(N3CCC[C@@H]3CO)ccc2S1(=O)=O,1.75% (inactive)
7,CCc1c(C)c2c(C)[nH]nc2oc1=O,-0.195% (inactive)
8,CCCCNS(=O)(=O)c1ccc(S(=O)(=O)n2cnc3ccccc32)cc1,0.725% (inactive)
9,NC(CSC(c1ccccc1)(c1ccccc1)c1ccc(-c2ccccc2)cc1)C(=O)O (stereo not given),43.5% (active)
10,C/C(CC(=O)Nc1ccc(Cl)cc1)=N\NC(=O)C(=O)NCCO,2.33% (inactive)
11,C[C@H]([C@@H](O)[C@@H](O)[C@@H](C)C(C)(C)C)[C@H]1CC[C@H]2C3CC[C@H]4C[C@H](OS(=O)(=O)O)[C@@H](OS(=O)(=O)O)C[C@]4(C)[C@H]3CC[C@]12C (stereo not given in full),11.9% (inactive)
12,Cc1ccc2nsnc2c1S(=O)(=O)N1CCCC1C(=O)O (stereo not given),-6.81% (inactive)
13,COc1ccc(NS(=O)(=O)c2ccc(NC(=O)C(C)(C(F)(F)F)C(F)(F)F)cc2)nn1,8.48% (inactive)
14,Cc1ccc(N2CCN(c3ccc([N+](=O)[O-])cn3)CC2)c(C)c1,1.39% (inactive)
15,CCOc1ccc(CCN2C(=S)N([C@@H](CC(C)C)CN3CCC[C@@H]3CN3C(=S)NC[C@@H]3Cc3ccc(O)cc3)C[C@@H]2Cc2ccc(O)cc2)cc1,35% (active)
16,CCCCn1c(N)c(N(CCOC)C(=O)c2oc3ccc(OC)cc3c2C)c(=O)[nH]c1=O,-3.15% (inactive)
17,CCc1ccc(-n2c(=S)sc3c(=O)n(-c4ccccc4OC)c(=S)[nH]c32)cc1,26.4% (active)
18,COc1ccc(Cl)cc1S(=O)(=O)N1CCC(O)(c2ccc(Cl)cc2)CC1,-4.67% (inactive)
19,O=C(COc1nc2ccccc2nc1N1CCOCC1)NCC(F)(F)F,-2.03% (inactive)
20,Cc1ccc(C2=NN(C(=O)COc3ncnc4ccccc34)C(c3ccco3)C2)cc1 (stereo not given),0.743% (inactive)
